Columns and labels:
Assay in all cases: DAPPL (digital affinity profiling via proximity ligation, sequencing); 10 mM Tris-HCl pH 7.5, 50 mM NaCl, 1 mM DTT, 4% glycerol, room temperature, 30 min; GST-TFs on glutathione beads, 16-mer random dsDNA library, 0.1% formaldehyde crosslink after washing; high values mean tight binding
[1] = target: T1, FEV (Homo sapiens, UniProt Q99581 1-238); details: protein: recombinant; tags: N-terminal GST; dsDNA, one strand shown
T1 sequence: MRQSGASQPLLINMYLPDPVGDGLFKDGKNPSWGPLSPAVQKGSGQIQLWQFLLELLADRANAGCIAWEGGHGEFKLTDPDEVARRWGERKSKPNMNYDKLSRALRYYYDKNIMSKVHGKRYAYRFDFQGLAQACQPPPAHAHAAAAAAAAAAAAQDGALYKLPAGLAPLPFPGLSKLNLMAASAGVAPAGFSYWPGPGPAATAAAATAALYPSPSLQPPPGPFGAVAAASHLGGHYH
Method in brief: (§1)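 Pools of DNA-barcoded human transcription factors, expressed in yeast as GST fusions on glutathione beads and combined with a tag-only sample, were incubated with 200 nmole of a 16-mer random double-stranded DNA library. Incubation took 30 min at room temperature in Tris/NaCl/DTT/glycerol buffer and was followed by washing, 0.1% formaldehyde crosslinking, proximity ligation (BsaI/T4 ligase, 1 h, 37 °C), PCR amplification and sequencing on an Illumina NextSeq500. Binding signal is the ratio of a hexamer's read frequency for a factor to its frequency for the tag-only sample.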

[2] = target: ETV5 (Homo sapiens, UniProt P41161 1-510); details: protein: recombinant; tags: N-terminal GST; dsDNA, one strand shown
Chain of ETV5 (P41161 whole entry): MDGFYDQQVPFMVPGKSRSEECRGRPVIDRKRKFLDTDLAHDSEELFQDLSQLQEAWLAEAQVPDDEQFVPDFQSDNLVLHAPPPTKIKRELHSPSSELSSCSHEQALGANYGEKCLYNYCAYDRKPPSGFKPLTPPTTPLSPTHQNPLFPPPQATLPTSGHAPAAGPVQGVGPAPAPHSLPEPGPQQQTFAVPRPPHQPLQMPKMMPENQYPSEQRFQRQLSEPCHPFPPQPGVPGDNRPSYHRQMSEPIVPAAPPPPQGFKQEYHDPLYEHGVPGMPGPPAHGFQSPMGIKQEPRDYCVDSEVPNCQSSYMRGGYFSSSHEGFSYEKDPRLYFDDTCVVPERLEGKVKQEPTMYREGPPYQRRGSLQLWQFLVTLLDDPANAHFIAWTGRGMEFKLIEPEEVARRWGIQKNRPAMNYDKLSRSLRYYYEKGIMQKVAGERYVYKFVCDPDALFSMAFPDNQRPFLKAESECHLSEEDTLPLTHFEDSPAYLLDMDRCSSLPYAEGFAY
Method in brief: as §1

[3] = target: HSF1 (Homo sapiens, UniProt Q00613 1-529); details: protein: recombinant; tags: N-terminal GST; chain copies: 3; dsDNA, one strand shown
Chain of HSF1 (Q00613 whole entry): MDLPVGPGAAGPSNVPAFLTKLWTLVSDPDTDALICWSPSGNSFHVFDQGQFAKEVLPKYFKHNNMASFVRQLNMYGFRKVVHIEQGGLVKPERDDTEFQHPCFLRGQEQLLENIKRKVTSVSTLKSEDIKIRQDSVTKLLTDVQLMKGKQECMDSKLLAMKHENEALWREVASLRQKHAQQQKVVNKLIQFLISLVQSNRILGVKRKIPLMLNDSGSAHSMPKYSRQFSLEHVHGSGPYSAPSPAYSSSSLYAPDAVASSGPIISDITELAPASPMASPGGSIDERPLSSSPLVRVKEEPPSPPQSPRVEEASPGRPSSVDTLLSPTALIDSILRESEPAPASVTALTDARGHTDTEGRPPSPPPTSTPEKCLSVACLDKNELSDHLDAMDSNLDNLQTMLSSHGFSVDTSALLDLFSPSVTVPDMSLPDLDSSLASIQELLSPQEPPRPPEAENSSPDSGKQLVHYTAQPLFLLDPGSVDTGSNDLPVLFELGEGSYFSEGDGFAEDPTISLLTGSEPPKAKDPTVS
Method in brief: as §1

[4] = target: T2, SPIC (Homo sapiens, UniProt Q8N5J4 1-248); details: protein: recombinant; tags: N-terminal GST; dsDNA, one strand shown
T2 sequence: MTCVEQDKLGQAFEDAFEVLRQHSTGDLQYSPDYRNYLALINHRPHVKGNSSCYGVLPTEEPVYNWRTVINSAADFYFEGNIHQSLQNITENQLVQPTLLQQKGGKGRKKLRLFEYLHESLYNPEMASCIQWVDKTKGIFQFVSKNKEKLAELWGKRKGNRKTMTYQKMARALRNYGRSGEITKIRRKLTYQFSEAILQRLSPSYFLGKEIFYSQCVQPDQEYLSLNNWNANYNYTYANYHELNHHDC
Method in brief: as §1

[5] = target: ELF4 (Homo sapiens, UniProt Q99607 1-663); details: protein: recombinant; tags: N-terminal GST; dsDNA, one strand shown
Chain of ELF4 (Q99607 whole entry): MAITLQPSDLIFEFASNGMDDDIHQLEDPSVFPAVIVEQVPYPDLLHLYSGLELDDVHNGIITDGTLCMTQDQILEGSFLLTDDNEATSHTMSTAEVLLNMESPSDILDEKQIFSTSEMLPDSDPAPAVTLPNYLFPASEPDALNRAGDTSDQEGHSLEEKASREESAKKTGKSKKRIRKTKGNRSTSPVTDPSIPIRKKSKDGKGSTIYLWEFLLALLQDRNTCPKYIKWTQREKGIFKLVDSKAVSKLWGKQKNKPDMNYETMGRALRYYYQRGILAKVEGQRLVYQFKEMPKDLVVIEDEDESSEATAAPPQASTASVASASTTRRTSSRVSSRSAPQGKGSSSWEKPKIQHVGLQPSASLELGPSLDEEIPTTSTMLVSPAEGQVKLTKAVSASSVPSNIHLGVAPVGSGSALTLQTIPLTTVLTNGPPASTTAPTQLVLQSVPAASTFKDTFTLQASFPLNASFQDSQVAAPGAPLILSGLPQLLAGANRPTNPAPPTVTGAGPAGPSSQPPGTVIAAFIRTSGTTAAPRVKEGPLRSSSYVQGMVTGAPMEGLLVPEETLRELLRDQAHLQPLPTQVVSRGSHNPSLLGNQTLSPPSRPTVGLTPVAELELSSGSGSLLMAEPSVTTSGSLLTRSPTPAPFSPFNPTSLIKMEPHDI
Method in brief: as §1

[6] = target: T3, ELK4 (Homo sapiens, UniProt P28324-2 1-405); details: protein: recombinant; tags: N-terminal GST; dsDNA, one strand shown
T3 sequence: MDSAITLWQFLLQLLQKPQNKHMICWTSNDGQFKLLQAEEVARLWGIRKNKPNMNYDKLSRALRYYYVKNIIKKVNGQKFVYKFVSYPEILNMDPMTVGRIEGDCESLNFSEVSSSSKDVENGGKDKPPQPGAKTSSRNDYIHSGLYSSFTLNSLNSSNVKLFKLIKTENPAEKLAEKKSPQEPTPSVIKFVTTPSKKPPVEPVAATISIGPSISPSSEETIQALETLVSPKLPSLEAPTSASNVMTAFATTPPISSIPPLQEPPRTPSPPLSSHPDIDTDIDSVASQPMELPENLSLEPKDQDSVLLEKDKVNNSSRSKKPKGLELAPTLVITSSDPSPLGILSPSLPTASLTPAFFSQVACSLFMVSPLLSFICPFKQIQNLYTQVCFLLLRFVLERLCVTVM
Method in brief: as §1

[7] = target: T4, ETV2 (Homo sapiens, UniProt O00321 1-342); details: protein: recombinant; tags: N-terminal GST; dsDNA, one strand shown
T4 sequence: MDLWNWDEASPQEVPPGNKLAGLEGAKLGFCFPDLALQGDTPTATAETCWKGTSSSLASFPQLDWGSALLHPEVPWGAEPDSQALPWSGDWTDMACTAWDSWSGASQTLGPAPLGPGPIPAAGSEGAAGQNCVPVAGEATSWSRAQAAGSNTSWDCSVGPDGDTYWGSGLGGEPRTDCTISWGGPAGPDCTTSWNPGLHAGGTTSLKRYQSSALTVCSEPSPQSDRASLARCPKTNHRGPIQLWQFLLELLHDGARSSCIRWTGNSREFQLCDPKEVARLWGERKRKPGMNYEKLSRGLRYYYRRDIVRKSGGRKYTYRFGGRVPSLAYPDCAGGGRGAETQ
Method in brief: as §1

[8] = target: T5, ELF3 (Homo sapiens, UniProt P78545 1-371); details: protein: recombinant; tags: N-terminal GST; dsDNA, one strand shown
T5 sequence: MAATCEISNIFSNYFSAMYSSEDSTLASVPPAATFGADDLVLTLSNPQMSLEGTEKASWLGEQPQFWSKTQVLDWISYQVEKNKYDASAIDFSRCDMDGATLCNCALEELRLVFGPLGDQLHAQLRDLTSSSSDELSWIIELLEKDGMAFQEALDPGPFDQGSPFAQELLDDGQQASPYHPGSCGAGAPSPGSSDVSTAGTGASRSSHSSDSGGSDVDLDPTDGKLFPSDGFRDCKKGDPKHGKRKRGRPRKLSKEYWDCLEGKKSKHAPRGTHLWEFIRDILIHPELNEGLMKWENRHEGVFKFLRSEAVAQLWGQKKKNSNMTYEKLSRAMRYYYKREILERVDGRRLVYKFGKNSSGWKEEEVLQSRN
Method in brief: as §1

[9] = target: CRX (Homo sapiens, UniProt O43186 1-299); details: protein: recombinant; tags: N-terminal GST; dsDNA, one strand shown
Chain of CRX (O43186 whole entry): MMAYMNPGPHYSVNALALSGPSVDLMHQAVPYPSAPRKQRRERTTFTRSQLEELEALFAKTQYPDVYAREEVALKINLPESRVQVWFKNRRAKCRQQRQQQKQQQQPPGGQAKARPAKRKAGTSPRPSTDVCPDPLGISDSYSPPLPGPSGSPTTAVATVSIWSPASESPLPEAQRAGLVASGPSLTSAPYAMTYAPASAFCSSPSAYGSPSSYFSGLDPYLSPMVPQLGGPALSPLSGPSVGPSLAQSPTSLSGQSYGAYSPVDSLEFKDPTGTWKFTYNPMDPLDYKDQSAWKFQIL
Method in brief: as §1

[10] = target: ETV1 (Homo sapiens, UniProt P50549 1-477); details: protein: recombinant; tags: N-terminal GST; dsDNA, one strand shown
Chain of ETV1 (P50549 whole entry): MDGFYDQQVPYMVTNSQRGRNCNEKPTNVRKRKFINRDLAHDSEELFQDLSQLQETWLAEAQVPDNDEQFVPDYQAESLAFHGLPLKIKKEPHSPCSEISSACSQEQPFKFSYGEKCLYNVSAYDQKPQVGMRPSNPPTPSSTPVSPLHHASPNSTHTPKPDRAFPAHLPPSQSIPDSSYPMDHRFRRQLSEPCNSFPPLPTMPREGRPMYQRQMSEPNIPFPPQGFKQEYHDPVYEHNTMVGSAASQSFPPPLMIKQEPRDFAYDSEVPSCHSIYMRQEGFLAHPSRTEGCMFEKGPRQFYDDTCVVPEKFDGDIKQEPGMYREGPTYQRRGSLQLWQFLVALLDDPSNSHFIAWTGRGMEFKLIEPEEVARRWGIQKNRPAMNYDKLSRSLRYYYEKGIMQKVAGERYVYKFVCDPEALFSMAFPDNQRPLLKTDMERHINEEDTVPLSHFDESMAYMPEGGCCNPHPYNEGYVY
Method in brief: as §1

[11] = target: T6, ERF (Homo sapiens, UniProt P50548 1-548); details: protein: recombinant; tags: N-terminal GST; dsDNA, one strand shown
T6 sequence: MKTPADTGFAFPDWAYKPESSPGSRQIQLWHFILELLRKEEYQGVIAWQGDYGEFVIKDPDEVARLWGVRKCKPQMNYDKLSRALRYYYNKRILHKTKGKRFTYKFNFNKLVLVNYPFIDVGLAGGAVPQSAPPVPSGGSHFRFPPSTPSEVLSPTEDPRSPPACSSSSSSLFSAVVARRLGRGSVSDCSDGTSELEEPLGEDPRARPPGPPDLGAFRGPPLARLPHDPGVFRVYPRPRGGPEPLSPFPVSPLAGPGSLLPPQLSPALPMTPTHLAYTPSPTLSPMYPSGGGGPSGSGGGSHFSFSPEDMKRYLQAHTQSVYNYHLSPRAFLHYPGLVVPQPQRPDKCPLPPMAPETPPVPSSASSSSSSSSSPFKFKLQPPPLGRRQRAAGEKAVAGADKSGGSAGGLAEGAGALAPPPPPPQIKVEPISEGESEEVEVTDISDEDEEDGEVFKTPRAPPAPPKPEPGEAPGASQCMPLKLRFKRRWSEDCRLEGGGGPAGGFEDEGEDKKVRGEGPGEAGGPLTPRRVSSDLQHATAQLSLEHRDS
Method in brief: as §1

[12] = target: T7, ETV3L (Homo sapiens, UniProt Q6ZN32 1-361); details: protein: recombinant; tags: N-terminal GST; dsDNA, one strand shown
T7 sequence: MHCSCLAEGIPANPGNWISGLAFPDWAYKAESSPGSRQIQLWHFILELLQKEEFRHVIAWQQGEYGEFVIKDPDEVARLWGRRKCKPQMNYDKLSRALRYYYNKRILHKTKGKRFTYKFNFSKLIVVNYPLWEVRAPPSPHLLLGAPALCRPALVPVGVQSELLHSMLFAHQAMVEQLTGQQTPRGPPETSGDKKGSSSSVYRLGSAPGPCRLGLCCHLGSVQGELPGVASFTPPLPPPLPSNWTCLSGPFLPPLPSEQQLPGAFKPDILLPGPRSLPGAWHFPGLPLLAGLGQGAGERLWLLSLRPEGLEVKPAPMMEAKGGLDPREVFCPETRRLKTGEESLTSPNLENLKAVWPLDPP
Method in brief: as §1

[13] = target: T8, ETS2 (Homo sapiens, UniProt P15036 1-469); details: protein: recombinant; tags: N-terminal GST; dsDNA, one strand shown
T8 sequence: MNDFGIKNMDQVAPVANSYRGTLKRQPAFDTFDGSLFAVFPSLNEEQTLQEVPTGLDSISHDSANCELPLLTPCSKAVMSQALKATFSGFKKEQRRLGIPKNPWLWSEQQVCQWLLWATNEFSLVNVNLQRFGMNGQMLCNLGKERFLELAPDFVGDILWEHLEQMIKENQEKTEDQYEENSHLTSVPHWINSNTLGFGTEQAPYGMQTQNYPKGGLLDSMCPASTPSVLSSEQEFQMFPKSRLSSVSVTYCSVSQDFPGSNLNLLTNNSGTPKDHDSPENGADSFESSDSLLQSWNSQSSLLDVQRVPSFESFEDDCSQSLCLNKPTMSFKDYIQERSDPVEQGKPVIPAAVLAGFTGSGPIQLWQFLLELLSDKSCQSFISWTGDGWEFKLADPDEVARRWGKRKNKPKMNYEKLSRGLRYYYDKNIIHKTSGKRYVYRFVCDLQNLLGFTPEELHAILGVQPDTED
Method in brief: as §1

[14] = target: T9, SPDEF (Homo sapiens, UniProt O95238 1-335); details: protein: recombinant; tags: N-terminal GST; dsDNA, one strand shown
T9 sequence: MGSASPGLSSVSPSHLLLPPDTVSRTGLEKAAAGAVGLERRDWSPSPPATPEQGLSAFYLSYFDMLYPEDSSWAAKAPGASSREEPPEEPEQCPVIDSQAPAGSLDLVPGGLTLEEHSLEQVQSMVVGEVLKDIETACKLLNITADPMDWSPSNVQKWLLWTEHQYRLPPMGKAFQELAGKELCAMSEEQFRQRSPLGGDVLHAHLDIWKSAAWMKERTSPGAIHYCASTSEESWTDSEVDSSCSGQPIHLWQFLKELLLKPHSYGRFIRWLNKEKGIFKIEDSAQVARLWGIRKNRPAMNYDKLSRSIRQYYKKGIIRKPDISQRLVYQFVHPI
Method in brief: as §1

[15] = target: T10, ELF5 (Homo sapiens, UniProt Q9UKW6-2 1-255); details: protein: recombinant; tags: N-terminal GST; dsDNA, one strand shown
T10 sequence: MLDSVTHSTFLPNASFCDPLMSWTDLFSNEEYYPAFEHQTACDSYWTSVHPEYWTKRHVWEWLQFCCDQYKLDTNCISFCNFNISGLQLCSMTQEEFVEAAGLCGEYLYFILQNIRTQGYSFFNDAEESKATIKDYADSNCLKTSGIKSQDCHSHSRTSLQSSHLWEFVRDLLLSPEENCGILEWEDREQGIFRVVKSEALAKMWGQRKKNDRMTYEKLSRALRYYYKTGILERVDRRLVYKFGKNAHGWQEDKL
Method in brief: as §1

[16] = target: T11, ETV3 (Homo sapiens, UniProt P41162-2 1-143); details: protein: recombinant; tags: N-terminal GST; dsDNA, one strand shown
T11 sequence: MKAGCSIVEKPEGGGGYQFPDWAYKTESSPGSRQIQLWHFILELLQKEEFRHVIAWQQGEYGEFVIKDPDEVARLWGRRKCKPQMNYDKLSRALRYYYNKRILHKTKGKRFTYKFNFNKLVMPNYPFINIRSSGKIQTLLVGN
Method in brief: as §1

[17] = target: ETV6 (Homo sapiens, UniProt P41212 1-452); details: protein: recombinant; tags: N-terminal GST; dsDNA, one strand shown
Chain of ETV6 (P41212 whole entry): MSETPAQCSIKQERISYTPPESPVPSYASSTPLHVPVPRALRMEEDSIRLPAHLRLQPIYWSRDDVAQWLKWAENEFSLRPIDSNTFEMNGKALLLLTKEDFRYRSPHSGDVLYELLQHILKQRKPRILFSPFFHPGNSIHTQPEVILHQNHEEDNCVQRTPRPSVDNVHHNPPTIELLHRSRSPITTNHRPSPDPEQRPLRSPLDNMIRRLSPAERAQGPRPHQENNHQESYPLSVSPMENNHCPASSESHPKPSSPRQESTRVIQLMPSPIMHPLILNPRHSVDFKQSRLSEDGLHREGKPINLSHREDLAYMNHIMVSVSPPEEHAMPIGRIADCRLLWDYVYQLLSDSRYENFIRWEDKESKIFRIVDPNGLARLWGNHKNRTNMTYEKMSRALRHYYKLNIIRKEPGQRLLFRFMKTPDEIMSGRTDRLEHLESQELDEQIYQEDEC
Method in brief: as §1

CGCCTA was tested, and the binding signal [1] was 1.11 fold enrichment (6-mer frequency, TF over GST control), the binding signal [2] was 1.18 fold enrichment (6-mer frequency, TF over GST control) and the binding signal [3] was 1.15 fold enrichment (6-mer frequency, TF over GST control). For the same sequence, the binding signal [4] was 1.36 fold enrichment (6-mer frequency, TF over GST control), the binding signal [5] was 1.12 fold enrichment (6-mer frequency, TF over GST control) and the binding signal [6] was 1.28 fold enrichment (6-mer frequency, TF over GST control). The binding signal [7] was 1.13 fold enrichment (6-mer frequency, TF over GST control), the binding signal [8] was 1.06 fold enrichment (6-mer frequency, TF over GST control) and the binding signal [9] was 1.18 fold enrichment (6-mer frequency, TF over GST control). The binding signal [10] was 1.12 fold enrichment (6-mer frequency, TF over GST control), the binding signal [11] was 1.15 fold enrichment (6-mer frequency, TF over GST control) and the binding signal [12] was 1.25 fold enrichment (6-mer frequency, TF over GST control). The binding signal [13] was 1.19 fold enrichment (6-mer frequency, TF over GST control), the binding signal [14] was 1.15 fold enrichment (6-mer frequency, TF over GST control) and the binding signal [15] was 1.18 fold enrichment (6-mer frequency, TF over GST control). The binding signal [16] was 1.2 fold enrichment (6-mer frequency, TF over GST control) and the binding signal [17] was 1.14 fold enrichment (6-mer frequency, TF over GST control).
